# In the supplement of paper PMC9794691:
# ± gives the standard deviation of the averaged measurements.
# Test system: PC9
# Test: area under confluence curve of osimertinib + compound combination regimen (DTP regrowth); compare to osimertinib-only DTP control AUC of the same experiment (AUC (confluence x time, arbitrary))
# Method: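 compare to osimertinib-only DTP control AUC of the same experiment; Long-term drug-tolerant persister (DTP) screen in EGFR-mutant NSCLC cell lines in 48-well plates. The test compound was given at one fixed dose with osimertinib, either upfront (from day 0 to the DTP stage at 10-21 days, then drug-free medium) or sequentially (osimertinib alone to the DTP stage, then the test compound). IncuCyte confluence was tracked until osimertinib-only controls regrew, and AUC was computed in Prism. AUC scale depends on experiment duration, so each row carries the same-experiment osimertinib-only DTP and DMSO control AUCs; combination activity = control minus combo AUC. Osimertinib dose not stated.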
# [1] = test compound dose 1000 nM, dosing schedule: sequential, osimertinib-only DTP control AUC in same experiment: 10725, DMSO control AUC in same experiment: 30578
# [2] = test compound dose 1000 nM, dosing schedule: upfront, osimertinib-only DTP control AUC in same experiment: 10245, DMSO control AUC in same experiment: 30578
# [3] = test compound dose 1000 nM, dosing schedule: sequential, osimertinib-only DTP control AUC in same experiment: 15001, DMSO control AUC in same experiment: 22064
# [4] = test compound dose 1000 nM, dosing schedule: upfront, osimertinib-only DTP control AUC in same experiment: 24924, DMSO control AUC in same experiment: 22064
# [5] = test compound dose 1000 nM, dosing schedule: sequential, osimertinib-only DTP control AUC in same experiment: 15044, DMSO control AUC in same experiment: 30604
# [6] = test compound dose 1000 nM, dosing schedule: upfront, osimertinib-only DTP control AUC in same experiment: 20672, DMSO control AUC in same experiment: 30604
compound,measurement,setting,value
COC[C@H]1Cn2cc(-c3nc(Nc4ccnn4C)ncc3C)nc2C(=O)N1Cc1ccc(F)c(F)c1 + C=CC(=O)Nc1cc(Nc2nccc(-c3cn(C)c4ccccc34)n2)c(OC)cc1N(C)CCN(C)C [osimertinib],area under confluence curve,"test compound dose 100 nM, dosing schedule: sequential, osimertinib-only DTP control AUC in same experiment: 11414, DMSO control AUC in same experiment: 31219",6430
same,area under confluence curve,"test compound dose 100 nM, dosing schedule: sequential, osimertinib-only DTP control AUC in same experiment: 14554, DMSO control AUC in same experiment: 49189",2470
same,area under confluence curve,"test compound dose 100 nM, dosing schedule: upfront, osimertinib-only DTP control AUC in same experiment: 18848, DMSO control AUC in same experiment: 31219",2020
same,area under confluence curve,"test compound dose 100 nM, dosing schedule: upfront, osimertinib-only DTP control AUC in same experiment: 24473, DMSO control AUC in same experiment: 49189",2580
C/C=C/Cn1cc(-c2cc(OC)c(C(=O)N3CCOCC3)cc2OC)c2cc(C)[nH]c2c1=O + C=CC(=O)Nc1cc(Nc2nccc(-c3cn(C)c4ccccc34)n2)c(OC)cc1N(C)CCN(C)C [osimertinib],area under confluence curve,"test compound dose 100 nM, dosing schedule: sequential, osimertinib-only DTP control AUC in same experiment: 12891, DMSO control AUC in same experiment: 44384",7150
same,area under confluence curve,"test compound dose 100 nM, dosing schedule: upfront, osimertinib-only DTP control AUC in same experiment: 16570, DMSO control AUC in same experiment: 44384",7750
C=CCn1c(=O)c2cnc(Nc3ccc(N4CCN(C)CC4)cc3)nc2n1-c1cccc(C(C)(C)O)n1 + C=CC(=O)Nc1cc(Nc2nccc(-c3cn(C)c4ccccc34)n2)c(OC)cc1N(C)CCN(C)C [osimertinib],area under confluence curve,"test compound dose 100 nM, dosing schedule: sequential, osimertinib-only DTP control AUC in same experiment: 15001, DMSO control AUC in same experiment: 22064",13500
same,area under confluence curve,"test compound dose 100 nM, dosing schedule: sequential, osimertinib-only DTP control AUC in same experiment: 15044, DMSO control AUC in same experiment: 30604",11300
same,area under confluence curve,"test compound dose 100 nM, dosing schedule: upfront, osimertinib-only DTP control AUC in same experiment: 20672, DMSO control AUC in same experiment: 30604",16100
same,area under confluence curve,"test compound dose 100 nM, dosing schedule: upfront, osimertinib-only DTP control AUC in same experiment: 24924, DMSO control AUC in same experiment: 22064",20200
CN1CCN(CCOc2cc(OC3CCOCC3)c3c(Nc4c(Cl)ccc5c4OCO5)ncnc3c2)CC1 [Saracatinib] + C=CC(=O)Nc1cc(Nc2nccc(-c3cn(C)c4ccccc34)n2)c(OC)cc1N(C)CCN(C)C [osimertinib],area under confluence curve,"test compound dose 300 nM, dosing schedule: sequential, osimertinib-only DTP control AUC in same experiment: 9267, DMSO control AUC in same experiment: 19507",4570
same,area under confluence curve,"test compound dose 300 nM, dosing schedule: sequential, osimertinib-only DTP control AUC in same experiment: 12589, DMSO control AUC in same experiment: 28243",8930
same,area under confluence curve,"test compound dose 300 nM, dosing schedule: upfront, osimertinib-only DTP control AUC in same experiment: 10534, DMSO control AUC in same experiment: 19507",1600
same,area under confluence curve,"test compound dose 300 nM, dosing schedule: upfront, osimertinib-only DTP control AUC in same experiment: 16088, DMSO control AUC in same experiment: 28243",16200
Oc1nc(-c2ccc(C(F)(F)F)cc2)nc2c1CSCC2 + C=CC(=O)Nc1cc(Nc2nccc(-c3cn(C)c4ccccc34)n2)c(OC)cc1N(C)CCN(C)C [osimertinib],area under confluence curve,"test compound dose 300 nM, dosing schedule: sequential, osimertinib-only DTP control AUC in same experiment: 12502, DMSO control AUC in same experiment: 49143",9570
same,area under confluence curve,"test compound dose 300 nM, dosing schedule: upfront, osimertinib-only DTP control AUC in same experiment: 28310, DMSO control AUC in same experiment: 49143",8680
C[C@@H](Nc1cc(F)cc(F)c1)c1cc(C(=O)N(C)C)cc2c(=O)cc(N3CCOCC3)oc12 + C=CC(=O)Nc1cc(Nc2nccc(-c3cn(C)c4ccccc34)n2)c(OC)cc1N(C)CCN(C)C [osimertinib],area under confluence curve,"test compound dose 1000 nM, dosing schedule: sequential, osimertinib-only DTP control AUC in same experiment: 1963, DMSO control AUC in same experiment: 30580",1970 ± 150
same,area under confluence curve,[1],4550
same,area under confluence curve,"test compound dose 1000 nM, dosing schedule: sequential, osimertinib-only DTP control AUC in same experiment: 12535, DMSO control AUC in same experiment: 43316",4790
same,area under confluence curve,"test compound dose 1000 nM, dosing schedule: sequential, osimertinib-only DTP control AUC in same experiment: 15163, DMSO control AUC in same experiment: 28684",5770
same,area under confluence curve,"test compound dose 1000 nM, dosing schedule: upfront, osimertinib-only DTP control AUC in same experiment: 8618, DMSO control AUC in same experiment: 30580",4780 ± 250
same,area under confluence curve,[2],8450
same,area under confluence curve,"test compound dose 1000 nM, dosing schedule: upfront, osimertinib-only DTP control AUC in same experiment: 15354, DMSO control AUC in same experiment: 43316",8140
same,area under confluence curve,"test compound dose 1000 nM, dosing schedule: upfront, osimertinib-only DTP control AUC in same experiment: 21337, DMSO control AUC in same experiment: 28684",7910
O=C(N[C@@H](C1CC1)C(F)(F)F)c1cc(-c2cnn3cc(-c4ccc(F)cc4)cnc23)cs1 + C=CC(=O)Nc1cc(Nc2nccc(-c3cn(C)c4ccccc34)n2)c(OC)cc1N(C)CCN(C)C [osimertinib],area under confluence curve,"test compound dose 1000 nM, dosing schedule: sequential, osimertinib-only DTP control AUC in same experiment: 10206, DMSO control AUC in same experiment: 18733",9160
same,area under confluence curve,"test compound dose 1000 nM, dosing schedule: upfront, osimertinib-only DTP control AUC in same experiment: 17072, DMSO control AUC in same experiment: 18733",16800
Cc1nc(N2CCC3(CC2)CO[C@@H](C)[C@H]3N)c(CO)nc1-c1cccc(Cl)c1Cl + C=CC(=O)Nc1cc(Nc2nccc(-c3cn(C)c4ccccc34)n2)c(OC)cc1N(C)CCN(C)C [osimertinib],area under confluence curve,"test compound dose 1000 nM, dosing schedule: sequential, osimertinib-only DTP control AUC in same experiment: 10671, DMSO control AUC in same experiment: 21678",9600
same,area under confluence curve,"test compound dose 1000 nM, dosing schedule: sequential, osimertinib-only DTP control AUC in same experiment: 13130, DMSO control AUC in same experiment: 20567",7660
same,area under confluence curve,"test compound dose 1000 nM, dosing schedule: upfront, osimertinib-only DTP control AUC in same experiment: 18577, DMSO control AUC in same experiment: 20567",13500
same,area under confluence curve,"test compound dose 1000 nM, dosing schedule: upfront, osimertinib-only DTP control AUC in same experiment: 19512, DMSO control AUC in same experiment: 21678",10500
Cc1[nH]nc(C(F)(F)F)c1Cc1sc2c(c1C(=O)N1C[C@](C)(O)CO1)c(=O)n(C)c(=O)n2C(C)C + C=CC(=O)Nc1cc(Nc2nccc(-c3cn(C)c4ccccc34)n2)c(OC)cc1N(C)CCN(C)C [osimertinib],area under confluence curve,[1],18600
same,area under confluence curve,[2],11200
CCN(c1cc(-c2ccc(CN3CCOCC3)cc2)cc(C(=O)NCc2c(C)cc(C)[nH]c2=O)c1C)C1CCOCC1 [Tazemetostat] + C=CC(=O)Nc1cc(Nc2nccc(-c3cn(C)c4ccccc34)n2)c(OC)cc1N(C)CCN(C)C [osimertinib],area under confluence curve,"test compound dose 1000 nM, dosing schedule: sequential, osimertinib-only DTP control AUC in same experiment: 14030, DMSO control AUC in same experiment: 30326",11100
same,area under confluence curve,"test compound dose 1000 nM, dosing schedule: upfront, osimertinib-only DTP control AUC in same experiment: 20885, DMSO control AUC in same experiment: 30326",16200
CCc1cc2c(cc1N1CCC(N3CCOCC3)CC1)C(C)(C)c1[nH]c3cc(C#N)ccc3c1C2=O [Alectinib] + C=CC(=O)Nc1cc(Nc2nccc(-c3cn(C)c4ccccc34)n2)c(OC)cc1N(C)CCN(C)C [osimertinib],area under confluence curve,[3],12500
same,area under confluence curve,[4],10800
O=C(c1cc(Cc2n[nH]c(=O)c3ccccc23)ccc1F)N1CCN(C(=O)C2CC2)CC1 [Olaparib] + C=CC(=O)Nc1cc(Nc2nccc(-c3cn(C)c4ccccc34)n2)c(OC)cc1N(C)CCN(C)C [osimertinib],area under confluence curve,[3],7460
same,area under confluence curve,[5],12600
same,area under confluence curve,[6],16600
same,area under confluence curve,[4],18600
Cc1cc2ncnn2cc1Nc1ncc2c(n1)n(C1CCOCC1)c(=O)n2C + C=CC(=O)Nc1cc(Nc2nccc(-c3cn(C)c4ccccc34)n2)c(OC)cc1N(C)CCN(C)C [osimertinib],area under confluence curve,[5],10500
same,area under confluence curve,[6],12700
